Our source for the growth values is PubChem BioAssay (NCI).

Where “and” joins values, the source holds several entries; their conditions need not be identical. Equal values may be shown once. Compounds without any hit were thinned out: in the full panel of roughly 83,000, 20% have a hit.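 Compound tested at a single concentration for 48 hours in 96-well plates; a percent growth value below 10 was scored as active.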 Calls of active or inactive are those of the source.

Common to all, as to experiment: NCI-60 one-dose screen, 48 h (100 = growth as untreated, 0 = no growth, -100 = all killed)
For one experiment, the system named is SR leukemia. The settings on record: 10 µM unless noted.
For the next experiment, the system named is RPMI-8226 leukemia. To be noted: 10 µM.
The next experiment relates to OVCAR-8 ovarian. To be noted: 10 µM.
In the next experiment the test system is OVCAR-5 ovarian. To be noted: 10 µM.
The next experiment concerns OVCAR-4 ovarian. The settings on record: 10 µM.
A further experiment relates to SK-OV-3 ovarian. The settings on record: 10 µM.
Another experiment deals with IGROV1 ovarian. The settings on record: 10 µM.
In the next experiment the test system is OVCAR-3 ovarian. To be noted: 10 µM.
The next experiment has as its system HS 578T breast. To be noted: 10 µM.
In the next experiment the test system is NCI/ADR-RES ovarian. To be noted: 10 µM.

Regarding `COC(=O)C1C(O)C(C)C(O)C(C)C=C(C)C2=C3C(=C(C)C(=O)c4c(O)c(c(C)c(OC(C)=O)c43)NC(=O)C(C)=C/C=C\C(C)C(O)C(C)C1O)OCO2` (stereo not drawn), the growth in the experiment on SR leukemia is 138% (inactive); with RPMI-8226 leukemia, 118% (inactive); in the experiment with OVCAR-8 ovarian, 114% (inactive); in the experiment with OVCAR-5 ovarian, 104% (inactive); with OVCAR-4 ovarian, 108% (inactive); in the experiment with SK-OV-3 ovarian, 116% (inactive). In addition, the growth is 163% (inactive) in the experiment on IGROV1 ovarian, 113% (inactive) with OVCAR-3 ovarian, 116% (inactive) in the experiment on HS 578T breast and 121% (inactive) in the experiment with NCI/ADR-RES ovarian.

Regarding `O=C(/C=C/c1cccnc1)c1ccccc1`, the growth in the experiment on SR leukemia was 14.5% (inactive); with RPMI-8226 leukemia, 54.1% (inactive); in the experiment with OVCAR-8 ovarian it was 83.8% (inactive); in the experiment with OVCAR-5 ovarian, 91.3% (inactive); in the experiment with OVCAR-4 ovarian it was 91.7% (inactive); in the experiment on SK-OV-3 ovarian, 103% (inactive). The growth with IGROV1 ovarian was 96.5% (inactive); with OVCAR-3 ovarian, 85.8% (inactive); in the experiment on NCI/ADR-RES ovarian it was 86% (inactive).

For `COC(=O)C1=COC(C)C2C[n+]3ccc4c([nH]c5ccccc54)c3CC12` (stereo not drawn), the growth in the experiment on SR leukemia was 104% (inactive) and 99.4% (inactive); in the experiment with RPMI-8226 leukemia it was 93.9% (inactive) and 95.8% (inactive); with OVCAR-8 ovarian, 107% (inactive) and 89.8% (inactive); with OVCAR-5 ovarian, 105% (inactive) and 94.7% (inactive); in the experiment on OVCAR-4 ovarian, 100% (inactive) and 108% (inactive); in the experiment on SK-OV-3 ovarian, 114% (inactive) and 83.8% (inactive). Moreover, the growth was 103% (inactive) and 82.5% (inactive) in the experiment on IGROV1 ovarian; 104% (inactive) and 97.4% (inactive) in the experiment on OVCAR-3 ovarian; 111% (inactive) and 79.6% (inactive) in the experiment with HS 578T breast; 108% (inactive) and 102% (inactive) with NCI/ADR-RES ovarian.

Take `C[n+]1c2cc(N)ccc2cc2ccc(N)cc21`: the growth was 5.82% (active) and 0.679% (active) and -0.456% (active) in the experiment with SR leukemia; -5.86% (active) and 16.3% (inactive) and -3.49% (active) in the experiment with OVCAR-5 ovarian; 3.68% (active) [middle of 4 runs] in the experiment with SK-OV-3 ovarian; 16.7% (inactive) and 36.3% (inactive) and 12.2% (inactive) in the experiment on IGROV1 ovarian; 18.2% (inactive) [middle of 4 runs] in the experiment on NCI/ADR-RES ovarian.

As to `NNc1c2ccccc2nc2ccccc12`, the growth was 21.1% (inactive) in the experiment on SR leukemia; 34.7% (inactive) with RPMI-8226 leukemia; 57.2% (inactive) in the experiment with OVCAR-8 ovarian; 102% (inactive) with OVCAR-5 ovarian; 34.4% (inactive) in the experiment with OVCAR-4 ovarian; 63.5% (inactive) in the experiment with SK-OV-3 ovarian. The figures for the growth in the experiment with IGROV1 ovarian, with OVCAR-3 ovarian and in the experiment with NCI/ADR-RES ovarian were 55% (inactive), 51.4% (inactive) and 57.3% (inactive), respectively.

`CO[C@H](C(=O)[C@@H](O)[C@@H](C)O)[C@@H]1Cc2cc3cc(OC4CC(OC5CC(O)C(O)C(C)O5)C(O)C(C)O4)c(C)c(O)c3c(O)c2C(=O)[C@H]1OC1CC(OC2CC(OC3CC(C)(O)C(O)C(C)O3)C(O)C(C)O2)C(O)C(C)O1` (stereo partly drawn): the growth was 10.5% (inactive) in the experiment with SR leukemia; -14.5% (active) with RPMI-8226 leukemia; -54.9% (active) with OVCAR-5 ovarian; 8.23% (active) in the experiment on OVCAR-4 ovarian; 35.3% (inactive) in the experiment with SK-OV-3 ovarian; -21% (active) in the experiment with IGROV1 ovarian. Besides, the growth in the experiment with OVCAR-3 ovarian was 3.02% (active); in the experiment with NCI/ADR-RES ovarian, 44.4% (inactive).

Consider `CCCCCCCCCCCCSC(=NC)NC`, for which the growth in the experiment on SR leukemia is -4.45% (active) and -23.7% (active); with RPMI-8226 leukemia, -6.03% (active) and 23.3% (inactive); in the experiment with OVCAR-8 ovarian it was 62.1% (inactive) and 82% (inactive); in the experiment on OVCAR-5 ovarian it was 57.5% (inactive) and 84.1% (inactive); in the experiment on OVCAR-4 ovarian it was 31.3% (inactive) and 71.2% (inactive); in the experiment on SK-OV-3 ovarian, 51% (inactive) and 79.1% (inactive). Moreover, the growth in the experiment with IGROV1 ovarian is 20.3% (inactive) and 66.7% (inactive); in the experiment on OVCAR-3 ovarian, 36.8% (inactive) and 71.7% (inactive); in the experiment on HS 578T breast it was 81.4% (inactive) and 93.2% (inactive); in the experiment on NCI/ADR-RES ovarian, 47.4% (inactive) and 69.1% (inactive).

Consider `CSC1SCC2C(=O)N(C)C(C(C)C)C(=O)OCC(NC(=O)c3cnc4ccccc4n3)C(=O)NC(C)C(=O)N(C)C1C(=O)N(C)C(C(C)C)C(=O)OCC(NC(=O)c1cnc3ccccc3n1)C(=O)NC(C)C(=O)N2C` (stereo not drawn), for which the growth was -37.7% (active) in the experiment on SR leukemia; -30% (active) with RPMI-8226 leukemia; 2.94% (active) in the experiment with OVCAR-5 ovarian; 1.22% (active) in the experiment on OVCAR-4 ovarian; 15.5% (inactive) in the experiment on SK-OV-3 ovarian; 0.149% (active) in the experiment with IGROV1 ovarian. Besides, the growth was 5.79% (active) in the experiment with OVCAR-3 ovarian, -60.8% (active) in the experiment on HS 578T breast and 7.62% (active) in the experiment with NCI/ADR-RES ovarian.

Turning to `O=[N+]([O-])C1=C(c2ccccc2)SC=C(c2ccccc2)S1`, the growth in the experiment with SR leukemia is 6.09% (active); in the experiment with RPMI-8226 leukemia it was 48.6% (inactive); in the experiment with OVCAR-8 ovarian, 71.4% (inactive); with OVCAR-5 ovarian, 113% (inactive); in the experiment on OVCAR-4 ovarian, 87.4% (inactive); with SK-OV-3 ovarian it was 79.4% (inactive). Further, the growth was 76.3% (inactive) in the experiment on IGROV1 ovarian, 73.6% (inactive) in the experiment on OVCAR-3 ovarian, 85.7% (inactive) in the experiment on HS 578T breast and 78.1% (inactive) with NCI/ADR-RES ovarian.

`CCCCCCCCCCCCCCCCCCOCC(COP(=O)([O-])OCC[N+](C)(C)C)OC` (stereo not drawn): the growth in the experiment with SR leukemia was 48.1% (inactive); in the experiment with RPMI-8226 leukemia, 33.1% (inactive); in the experiment with OVCAR-5 ovarian, -61.3% (active); in the experiment with OVCAR-4 ovarian, 109% (inactive); with SK-OV-3 ovarian, 81.8% (inactive); with IGROV1 ovarian it was 11.8% (inactive). For the same compound, the values for the growth in the experiment with OVCAR-3 ovarian and in the experiment with NCI/ADR-RES ovarian were 95.9% (inactive) and 107% (inactive), respectively.

Take `O=C(C(=Cc1ccccc1)C(=O)c1ccccc1)c1ccccc1`: the growth with SR leukemia is 6.35% (active) and 108% (inactive); with RPMI-8226 leukemia it was -2.63% (active) and 85.2% (inactive); with OVCAR-8 ovarian, 47.8% (inactive) and 87% (inactive); in the experiment on OVCAR-5 ovarian, 91.7% (inactive) and 84.7% (inactive); with OVCAR-4 ovarian it was 73.6% (inactive) and 84.7% (inactive); in the experiment on SK-OV-3 ovarian, 99.5% (inactive) and 106% (inactive). The growth with IGROV1 ovarian is 75.1% (inactive) and 117% (inactive); in the experiment with OVCAR-3 ovarian, 66.3% (inactive) and 85.7% (inactive); in the experiment with HS 578T breast, 65.2% (inactive) and 94.3% (inactive); in the experiment on NCI/ADR-RES ovarian it was 54.3% (inactive) and 84.3% (inactive).
